Screening results (PubChem BioAssay)
The entries come from a sample that favours hits as a whole.
IDE exosite FP = exo-site inhibitors of human IDE, primary screen, biochemical, fluorescence anisotropy, probe displacement. AID 1259349, 2017. z-score at 20 µM. hit rate 6.3% among 17,000. purified IDE, FL-6b probe fluorescence polarization; hits give low values;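 active = z-score of -3 or lower, meaning strong loss of probe binding signal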;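 note: His-tagged human IDE residues 42-1019 made in E. coli with 30 nM FL-6b probe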
Target sequence (P14735 42-1019 limits assumed): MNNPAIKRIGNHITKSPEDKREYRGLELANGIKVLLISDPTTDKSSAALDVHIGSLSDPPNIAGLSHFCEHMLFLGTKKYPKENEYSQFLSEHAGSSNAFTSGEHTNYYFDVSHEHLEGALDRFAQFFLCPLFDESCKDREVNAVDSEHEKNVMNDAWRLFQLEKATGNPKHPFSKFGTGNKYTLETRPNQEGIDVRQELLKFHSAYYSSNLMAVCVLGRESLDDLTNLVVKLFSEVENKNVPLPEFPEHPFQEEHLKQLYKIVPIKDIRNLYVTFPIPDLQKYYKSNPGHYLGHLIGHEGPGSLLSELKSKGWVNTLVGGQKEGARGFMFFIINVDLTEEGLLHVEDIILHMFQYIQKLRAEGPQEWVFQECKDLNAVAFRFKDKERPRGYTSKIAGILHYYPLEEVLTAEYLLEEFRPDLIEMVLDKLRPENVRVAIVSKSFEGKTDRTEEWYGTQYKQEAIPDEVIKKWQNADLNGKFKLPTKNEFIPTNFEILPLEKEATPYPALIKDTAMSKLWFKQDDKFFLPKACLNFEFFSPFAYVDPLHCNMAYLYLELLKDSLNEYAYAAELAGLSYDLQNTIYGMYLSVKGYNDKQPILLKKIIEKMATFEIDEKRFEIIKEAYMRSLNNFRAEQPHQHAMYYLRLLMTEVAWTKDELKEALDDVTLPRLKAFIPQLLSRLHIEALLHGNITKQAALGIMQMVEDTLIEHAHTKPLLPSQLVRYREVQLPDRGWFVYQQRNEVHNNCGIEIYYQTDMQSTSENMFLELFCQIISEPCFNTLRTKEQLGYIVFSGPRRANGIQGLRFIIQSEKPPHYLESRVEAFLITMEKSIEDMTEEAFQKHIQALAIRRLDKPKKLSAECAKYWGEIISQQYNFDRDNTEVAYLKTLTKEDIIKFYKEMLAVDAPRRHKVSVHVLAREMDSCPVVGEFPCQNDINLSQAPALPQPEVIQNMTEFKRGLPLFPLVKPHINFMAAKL
* hit, by the source's call; ! = a repeat was not active.

SMILES | IDE exosite FP
CC(=O)N1CCCCN2[C@H](CO)[C@H](c3ccc(-c4cccc(C)c4)cc3)[C@H]2C1 | -11.7*
N#C[C@H]1[C@H](c2ccccc2)[C@H](CO)N1S(=O)(=O)c1ccc(F)cc1 | 2.35
O=C(c1ccc(F)cc1)N1CCCCN2[C@@H](CO)[C@H](c3ccc(/C=C/c4ccccc4)cc3)[C@@H]2C1 | -3.44*
CCC(=O)N1[C@H](CO)[C@H](c2ccccc2)[C@H]1CN(CC1CCC1)S(C)(=O)=O | -0.0596
O=C(Nc1ccc2c(c1)[C@@H]1C[C@H](CC(=O)N3CCOCC3)O[C@H](CO)[C@@H]1O2)Nc1ccccc1F | 0.663
CN(C)C(=O)c1ccc(-c2ccc([C@H]3[C@@H](CO)N4CCCCN(S(C)(=O)=O)C[C@@H]34)cc2)cc1 | -1.41
CCS(=O)(=O)Nc1ccc2c(c1)C(=O)N(C)[C@@H]1CC[C@@H](CC(=O)NCc3ccc(OC)cc3)O[C@@H]1CO2 | -2.49
O=C(Cc1ccccn1)N1CC(=O)N2[C@H](CO)[C@@H](c3ccc(C#CC4CC4)cc3)[C@@H]2C1 | 0.65
CN(C)CC(=O)N1[C@@H](C#N)[C@@H](c2ccccc2-c2ccc(C(=O)N(C)C)cc2)[C@@H]1CO | -1.19
COc1ccc(-c2ccc3c(c2)[C@H]2[C@H](CCN2C(=O)Nc2ccccc2OC)[C@H](CO)N3C)cc1 | 2.4
N#C[C@@H]1[C@@H](c2ccc(C3=CCCC3)cc2)[C@H](CO)N1c1nc(-c2ccccc2)cs1 | 2.14
O=C(C1CCCCC1)N1CC(=O)N2[C@@H](CO)[C@H](c3ccc(-c4cccnc4)cc3)[C@@H]2C1 | 1.43
O=C(Cc1ccccn1)N1CC2(C1)[C@@H](c1ccccc1)[C@H](CO)N2C(=O)c1ccncc1 | -3.56*
O=C(Nc1cccc(F)c1)N1CCCCN2[C@H](C1)[C@H](c1ccc(-c3ccccc3F)cc1)[C@@H]2CO | 2.48
CCC(=O)N1CCCCN2[C@H](CO)[C@@H](c3ccc(/C=C/c4ccccc4)cc3)[C@H]2C1 | -2.64
Cc1ccc(S(=O)(=O)N[C@H]2CC[C@H](CC(=O)NCc3ccncn3)O[C@@H]2CO)cc1 | 0.961
C[C@@H]1CN([C@@H](C)CO)C(=O)c2ccccc2-c2ccccc2CO[C@@H]1CN(C)C(=O)[C@H]1CCCN1C | -0.684
CC(=O)N(CC(C)C)C[C@@H]1[C@H](c2ccc(C3=CCCC3)cc2)[C@H](CO)N1C(C)=O | 2.94
COc1ccc(-c2ccc([C@H]3[C@H](CO)N4C(=O)CN(C(=O)Cc5ccccn5)C[C@@H]34)cc2)cc1 | -1.31
COc1ccc(-c2ccc([C@@H]3[C@@H](CO)N4C(=O)CN(C(=O)NC(C)C)C[C@H]34)cc2)cc1 | -2.66
O=C(CN1CCOCC1)N1CCCCN2[C@H](C1)[C@@H](c1ccc(C#Cc3ccccc3)cc1)[C@@H]2CO | -6.58*
C/C=C/c1ccc([C@H]2[C@H]3CN(S(=O)(=O)c4ccccc4)CC(=O)N3[C@H]2CO)cc1 | 0.099
Cn1cnc(S(=O)(=O)N2CCCCN3[C@@H](CO)[C@@H](c4ccc(-c5ccccc5F)cc4)[C@@H]3C2)c1 | -5.63*
COc1cccc(-c2ccc([C@H]3[C@@H](CO)N4C(=O)CN(C(=O)C5CCCCC5)C[C@@H]34)cc2)c1 | -6.28*
O=C(Nc1ccccc1)N1CCCCN2[C@H](CO)[C@H](c3ccc(-c4ccccc4)cc3)[C@@H]2C1 | 0.35
SMILES | IDE exosite FP
Cc1cccc(-c2ccc([C@H]3[C@H]4CN(C(=O)c5cccnc5)CCCCN4[C@H]3CO)cc2)c1 | -2.6
COc1ccc(-c2ccc([C@H]3[C@@H](CO)N4C(=O)CN(C(=O)C5CCCC5)C[C@H]34)cc2)cc1 | -7.68*
Cc1cccc(-c2ccc([C@@H]3[C@@H](CO)N4C(=O)CN(C(=O)NC5CCCCC5)C[C@H]34)cc2)c1 | -11.5*
COc1ccccc1NC(=O)N1[C@H](CO)[C@@H](c2ccccc2)[C@@H]1C#N | 0.638
COc1cccc(NC(=O)N2CC3(C2)[C@@H](c2ccccc2)[C@H](CO)N3C(C)=O)c1 | -0.0644
COc1cccc(S(=O)(=O)N2CCCCN3[C@H](CO)[C@H](c4ccc(-c5cccnc5)cc4)[C@H]3C2)c1 | 1.12
CCC(=O)N1CC(=O)N2[C@H](CO)[C@@H](c3ccc(C#CCc4ccccc4)cc3)[C@@H]2C1 | -0.778
Cc1cccc(-c2ccc([C@H]3[C@H]4CN(C(=O)NC5CCCCC5)CC(=O)N4[C@H]3CO)cc2)c1 | -9.45*
COc1ccc(S(=O)(=O)N2C[C@H](O)COC[C@@H]3O[C@@H](CC(=O)N[C@@H]4CCN(Cc5ccccc5)C4)CC[C@H]32)cc1 | -1.6
O=C(CN1CCOCC1)N1CCCCN2[C@H](CO)[C@H](c3ccc(/C=C/c4ccccc4)cc3)[C@H]2C1 | -2.94
O=C(c1ccncc1)N1CC(=O)N2[C@H](C1)[C@H](c1ccc(/C=C/c3ccccc3)cc1)[C@@H]2CO | -0.295
C/C=C/c1ccc([C@@H]2[C@@H](CO)N3C(=O)CN(Cc4ccc(C(=O)OC)cc4)C[C@@H]23)cc1 | 1.99
Cc1ccc(-c2ccc([C@@H]3[C@H]4CN(C(=O)Cc5ccccn5)CC(=O)N4[C@H]3CO)cc2)cc1 | -0.799
O=C(C1CC1)N1CC(=O)N2[C@H](CO)[C@@H](c3ccc(C#CCc4ccccc4)cc3)[C@H]2C1 | 0.018
O=C(c1ccncc1)N1C[C@H]2[C@@H](c3ccccc31)[C@@H](CO)N2C(=O)CN1CCOCC1 | -0.763
O=C(C1CCOCC1)N1CC2(C1)[C@@H](c1ccccc1)[C@@H](CO)N2Cc1ccccc1F | 0.464
CCC(=O)NC[C@H]1[C@@H](c2ccc(-c3ccccc3)cc2)[C@H](CO)N1C(=O)C1CC1 | 1.14
Cc1ccccc1-c1ccc([C@@H]2[C@H]3CN(C(=O)Nc4ccccc4)CCCCN3[C@H]2CO)cc1 | 0.795
CC(C)NC(=O)N1CCCCN2[C@H](C1)[C@H](c1ccc(C#CC3CC3)cc1)[C@@H]2CO | -2.35
O=C(CC1CC1)N1CC(=O)N2[C@H](C1)[C@@H](c1ccc(C#Cc3ccc(F)cc3)cc1)[C@@H]2CO | 0.153
O=C(Cc1ccccn1)N1CC(=O)N2[C@H](C1)[C@H](c1ccc(-c3ccccc3)cc1)[C@@H]2CO | -1.51
COCC#Cc1ccc([C@@H]2[C@H](CO)N3C(=O)CN(C(=O)c4ccncc4)C[C@@H]23)cc1 | 0.985
O=C(CN1CCOCC1)N1CCCCN2[C@H](C1)[C@@H](c1ccc(C#Cc3ccccc3F)cc1)[C@@H]2CO | -5*
COc1ccccc1C#Cc1ccc([C@@H]2[C@@H](CO)N3CCCCN(CCC(F)(F)F)C[C@H]23)cc1 | -2.59
CC(=O)N1CCCCN2[C@@H](CO)[C@H](c3ccc(-c4cccc(C)c4)cc3)[C@@H]2C1 | -3.2*
SMILES | IDE exosite FP
CC(=O)N1CC2(C1)[C@H](c1ccc(-c3ccc(F)cc3)cc1)[C@@H](CO)N2CC1CC1 | 1.4
O=S(=O)(c1ccc(Cl)cc1)N1[C@@H]2CNC[C@H]1C2c1ccc(-c2cccnc2)cc1 (some centres not stated) | -2.15
CN(C)C(=O)c1ccc(-c2ccc([C@H]3[C@H](CO)N4CCCCN(CC5CC5)C[C@@H]34)cc2)cc1 | 2.94
COCC(=O)N1CC2(C1)CN(Cc1cccc(F)c1)[C@@H](CO)c1c2c2ccc(OC)cc2n1C | -0.117
CCS(=O)(=O)N1CCCCN2[C@H](C1)[C@H](c1ccc(-c3ccccc3F)cc1)[C@@H]2CO | 0.99
COc1ccc(-c2ccc([C@H]3[C@@H](CO)N4C(=O)CN(Cc5ccc(F)cc5)C[C@@H]34)cc2)cc1 | 2.16
Cc1cccc(S(=O)(=O)N2C[C@@H]3N[C@H](C2)C3c2ccc(-c3cncnc3)cc2)c1 (some centres not stated) | 0.0923
